The whole screen tested about 5,500 compounds, of which about 2,000 (36%) were called active. About 18% were inconclusive and are not listed. Rule as the data show it: active = normalized growth mostly below about 0.91 (no sharp cut-off); inconclusive = no clear call, values can overlap the other calls; inactive = mostly above about 0.92. The list shows a part of the results.
Experiment: chemical genetic growth profiling, strain panel (AID 1159580);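 also: tested at 20 µM; growth read once vehicle control cultures reached saturation at 30 °C; 1 = growth at the plate median or of vehicle wells; lower values mean less growth of the strain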
Settings: S. cerevisiae deletion strains, growth OD

Measured: normalized growth

NCCNS(=O)(=O)c1cccc2cnccc12
inactive: locus YAL040C, strain CLN3, stronger effect = lower value 1.02 | locus YCL061C, strain MRC1 (second series), stronger effect = lower value 1.01 | locus YDR363W, strain ESC2, stronger effect = lower value 0.973 | locus YER002W, strain NOP16, stronger effect = lower value 0.988 | locus YGR078C, strain PAC10, stronger effect = lower value 0.968 | locus YGR229C, strain SMI1, stronger effect = lower value 0.972 | locus YNL128W, strain TEP1, stronger effect = lower value 0.986 | locus YNL153C, strain GIM3, stronger effect = lower value 1.05 | locus YNL175C, strain NOP13, stronger effect = lower value 0.958 | locus YNL197C, strain WHI3, stronger effect = lower value 0.917 | locus YNL224C, strain SQS1, stronger effect = lower value 0.98 | locus YNL322C, strain KRE1, stronger effect = lower value 0.98 | locus YOR083W, strain WHI5 (second series), stronger effect = lower value 0.923 | locus YPL241C, strain CIN2, stronger effect = lower value 0.998

Cc1nc(N)cc(C[n+]2csc(CCO)c2C)n1
inactive: locus YAL021C, strain ccr4, stronger effect = lower value 0.946 | locus YAL026C, strain drs2, stronger effect = lower value 0.974 | locus YAL030W, strain snc1, stronger effect = lower value 0.981 | locus YBL061C, strain skt5, stronger effect = lower value 0.983 | locus YBR009C, strain hhf1, stronger effect = lower value 0.979 | locus YBR023C, strain chs3, stronger effect = lower value 0.998 | locus YBR171W, strain sec66, stronger effect = lower value 0.971 | locus YBR231C, strain swc5, stronger effect = lower value 0.987 | locus YBR279W, strain paf1, stronger effect = lower value 0.985 | locus YCL011C, strain gbp2, stronger effect = lower value 0.966 | locus YCL016C, strain dcc1, stronger effect = lower value 0.992 | locus YCL061C, strain MRC1, stronger effect = lower value 0.977 | locus YCL069W, strain vba3, stronger effect = lower value 0.981 | locus YCR088W, strain abp1, stronger effect = lower value 0.98 | locus YDL005C, strain med2, stronger effect = lower value 0.984 | locus YDL040C, strain nat1, stronger effect = lower value 0.988 | locus YDR001C, strain nth1, stronger effect = lower value 0.974 | locus YDR069C, strain doa4, stronger effect = lower value 0.984 | locus YDR137W, strain rgp1, stronger effect = lower value 0.966 | locus YDR159W, strain sac3, stronger effect = lower value 0.965 | locus YDR195W, strain ref2 0.944 | locus YDR297W, strain sur2, stronger effect = lower value 0.979 | locus YDR334W, strain swr1, stronger effect = lower value 0.955 | locus YDR335W, strain msn5, stronger effect = lower value 0.966 | locus YDR392W, strain spt3, stronger effect = lower value 0.973 | locus YEL003W, strain gim4, stronger effect = lower value 0.971 | locus YEL037C, strain rad23, stronger effect = lower value 0.967 | locus YEL061C, strain CIN8 (second series), stronger effect = lower value 0.974 | locus YER015W, strain faa2, stronger effect = lower value 0.975 | locus YER016W, strain bim1, stronger effect = lower value 0.979 | locus YER111C, strain swi4, stronger effect = lower value 0.992 | locus YER155C, strain BEM2 (second series), stronger effect = lower value 0.975 | locus YFR010W, strain ubp6, stronger effect = lower value 0.962 | locus YGL167C, strain pmr1, stronger effect = lower value 0.973 | locus YGL173C, strain kem1, stronger effect = lower value 0.979 | locus YGL227W, strain vid30, stronger effect = lower value 0.987 | locus YGL240W, strain doc1, stronger effect = lower value 0.98 | locus YGL253W, strain hxk2, stronger effect = lower value 0.986 | locus YHR013C, strain ard1, stronger effect = lower value 0.986 | locus YHR027C, strain rpn1, stronger effect = lower value 0.988 | locus YHR030C, strain SLT2, stronger effect = lower value 0.954 | locus YHR079C, strain IRE1, stronger effect = lower value 0.942 | locus YHR142W, strain chs7, stronger effect = lower value 0.963 | locus YJL092W, strain hpr5, stronger effect = lower value 0.966 | locus YJL095W, strain BCK1 (second series), stronger effect = lower value 0.978 | locus YJL095W, strain BCK1, stronger effect = lower value 0.968 | locus YJL115W, strain asf1, stronger effect = lower value 0.969 | locus YJL129C, strain trk1, stronger effect = lower value 0.965 | locus YJL154C, strain vps35, stronger effect = lower value 0.988 | locus YJL164C, strain tpk1, stronger effect = lower value 0.985 | locus YJL166W, strain qcr8, stronger effect = lower value 0.981 | locus YJL187C, strain SWE1, stronger effect = lower value 0.99 | locus YJR066W, strain TOR1, stronger effect = lower value 0.932 | locus YKL160W, strain elf1, stronger effect = lower value 0.981 | locus YKR026C, strain gcn3, stronger effect = lower value 0.97 | locus YKR091W, strain srl3, stronger effect = lower value 0.978 | locus YLL001W, strain dnm1, stronger effect = lower value 0.983 | locus YLL026W, stronger effect = lower value 0.988 | locus YLL041C, strain sdh2, stronger effect = lower value 0.98 | locus YLR027C, strain aat2, stronger effect = lower value 0.986 | locus YLR113W, strain HOG1, stronger effect = lower value 0.941 | locus YLR221C, strain rsa3, stronger effect = lower value 0.982 | locus YLR258W, strain gsy2, stronger effect = lower value 0.986 | locus YLR262C, strain YPT6 (second series), stronger effect = lower value 0.992 | locus YLR320W, strain mms22, stronger effect = lower value 0.988 | locus YLR342W, strain FKS1, stronger effect = lower value 0.991 | locus YLR357W, strain rsc2, stronger effect = lower value 0.99 | locus YLR370C, strain arc18, stronger effect = lower value 0.979 | locus YLR384C, strain iki3, stronger effect = lower value 0.983 | locus YML120C, strain ndi1, stronger effect = lower value 0.962 | locus YMR058W, strain fet3, stronger effect = lower value 0.969 | locus YMR125W, strain sto1, stronger effect = lower value 0.946 | locus YMR129W, stronger effect = lower value 0.97 | locus YMR205C, strain PFK2, stronger effect = lower value 1.01 | locus YMR231W, strain pep5, stronger effect = lower value 0.992 | locus YNL071W, strain lat1, stronger effect = lower value 0.988 | locus YNL183C, strain NPR1, stronger effect = lower value 0.926 | locus YNL209W, strain ssb2, stronger effect = lower value 0.981 | locus YNL248C, strain rpa49, stronger effect = lower value 0.948 | locus YNL322C, strain KRE1 (second series), stronger effect = lower value 0.964 | locus YNR049C, strain mso1, stronger effect = lower value 0.978 | locus YOR001W, strain rrp6, stronger effect = lower value 0.95 | locus YOR070C, strain gyp1, stronger effect = lower value 0.998 | locus YOR080W, strain dia2, stronger effect = lower value 0.971 | locus YOR083W, strain WHI5, stronger effect = lower value 0.969 | locus YOR106W, strain vam3, stronger effect = lower value 0.972 | locus YOR231W, strain MKK1, stronger effect = lower value 0.96 | locus YOR265W, strain rbl2, stronger effect = lower value 0.983 | locus YOR270C, strain vph1, stronger effect = lower value 0.94 | locus YOR290C, strain snf2, stronger effect = lower value 0.975 | locus YPL051W, strain arl3, stronger effect = lower value 0.996 | locus YPL078C, strain atp4, stronger effect = lower value 0.976 | locus YPL106C, strain sse1, stronger effect = lower value 0.953 | locus YPL240C, strain hsp82, stronger effect = lower value 0.972 | locus YPL256C, strain CLN2, stronger effect = lower value 0.95

Reference: PubChem BioAssay AID1159580 (chemical genetic matrix, 2015)
